Compound activity from PubChem.
Only some compounds are listed: those with a hit (about 1.9% of all), similar ones and a draw of the others.
MLLE-PAM2 inh – inhibitors of microRNA-mediated deadenylation, human PABP1 MLLE binding; inhibition, % at 20 µM; AID 588489; P11940; 360,000 compounds, 0.36% hits; GST-MLLE / FITC-PAM2 fluorescence polarization; in the data active means inhibition above about 35%, passing the limit was not always enough
PERK inhibitor – inhibitors of human PERK kinase. inhibition, % at 5.6 µM. CHO PERK-DD fusion, SEAP luminescence translation reporter. 220,000 compounds, 0.17% hits. Q9NZJ5. AID 1416;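 active means inhibition above the mean inhibition of all tested compounds plus 3 SD, set separately per screening campaign, cut at about 2.9% in these data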;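 further: PERK kinase domain activated by AP20187 dimerizer at 100 nM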
PABP FP inh – blocks human PABP binding to poly(A) RNA; P11940; fluorescence polarization; inhibition, % at 35 µM; 290,000 compounds, 1% hits; AID 2014;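 further: calls also rest on retests at 20 µM and on dose response follow-up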
GRK2 aptamer HTS – inhibitors of human GRK2 displacing RNA aptamer. P25098. bead flow cytometry, FAM-aptamer displacement from GRK2. inhibition of aptamer binding, % at 10 µM. 330,000 compounds, 0.59% hits. AID 488847;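 active means inhibition of aptamer binding above 40%, roughly 3 SD of noise, on plates passing a quality check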;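 further: median bead fluorescence of bound FAM aptamer so fluorescent compounds give negative values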
eIF4H inh – inhibitors of RNA binding by human eIF4H; Q15056; eIF4H fluorescence polarization binding assay; inhibition, % at 35 µM; 290,000 compounds, 0.94% hits; AID 2012;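 further: calls also rest on retests at 20 µM and on dose response follow-up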
GRK2 inh confirm – confirmation of human GRK2 inhibitors displacing RNA aptamer. shares compounds with GRK2 aptamer HTS. bead-bound GRK2, FAM-aptamer displacement, flow cytometry. aptamer displacement, % at 10 µM. 2,000 compounds, 4% hits. AID 504451;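 active means aptamer displacement above 40%, near three times the noise of non-fluorescent compounds, on plates passing quality checks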;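 further: negative values mostly reflect intrinsic compound fluorescence rather than true enhancement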
Aptamer quench SP – aptamer fluorescence quenching in GRK2 counter-screen | shares compounds with GRK2 aptamer HTS | Carboxyfluorescein RNA aptamer on beads, flow cytometry quenching; stronger effect = lower value | fluorescence response (% of DMSO), % at 10 µM | 2,000 tested, under 10 active | AID 504580;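 active means compounds that quench the bead-bound fluorescent RNA probe, cutting fluorescence to under half of the solvent control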;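 further: counterscreen run without GRK2 so only probe quenching by compound is measured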
Numbers stand for hits. Unless noted, how the calls were made is not given here.

CCOc1ccc(NC(=S)NC(=O)c2ccco2)cc1 was read as MLLE-PAM2 inh inactive, PERK inhibitor inactive, PABP FP inh inactive, GRK2 aptamer HTS 74, eIF4H inh inactive, GRK2 inh confirm inactive and Aptamer quench SP inactive.
Screening Cn1c(=O)[nH]c(=O)c2c1nc(SCC(=O)O)n2CCOc1ccccc1 returned MLLE-PAM2 inh inactive, PABP FP inh inactive, GRK2 aptamer HTS inactive, eIF4H inh inactive, GRK2 inh confirm inactive and Aptamer quench SP inactive.
Screening COc1ccccc1N1CCN(C(=O)/C=C/c2c(Cl)nc3ccccn23)CC1 returned MLLE-PAM2 inh inactive, PERK inhibitor inactive, PABP FP inh inactive, GRK2 aptamer HTS inactive and eIF4H inh inactive.
For CCOC(=O)C1CCN(CC(=O)Nc2c(C(=O)OC)[nH]c3cccc(C)c23)CC1 the results were MLLE-PAM2 inh inactive, PERK inhibitor inactive, PABP FP inh inactive, GRK2 aptamer HTS 54.0, eIF4H inh inactive, GRK2 inh confirm inactive and Aptamer quench SP inactive.
Cc1ccc2c(c1)[C@H]1[C@H](CO2)[C@H](c2ccccc2)[C@]2(C)C(=O)Nc3cc(F)ccc3C(=O)N12 was read as MLLE-PAM2 inh inactive and GRK2 aptamer HTS inactive.
CSCC[C@H](NC(=O)Cc1c(C)c2c(cc(C)c3c(C)coc32)oc1=O)C(=O)O was read as MLLE-PAM2 inh inactive, PABP FP inh inactive, GRK2 aptamer HTS 97, eIF4H inh inactive, GRK2 inh confirm inactive and Aptamer quench SP inactive.
For COc1ccc(CCNC(=O)Nc2cccs2)c(OC)c1 the results were MLLE-PAM2 inh inactive, PABP FP inh inactive, GRK2 aptamer HTS inactive and eIF4H inh inactive.
For C=C1C(=O)C23CCC4C(C)(C(=O)OC)CCCC4(C)C2CCC1(O)C3 (stereo not drawn) the results were MLLE-PAM2 inh inactive.
For COc1ccccc1OCCC(=O)Nc1cccc(S(=O)(=O)N2CCOCC2)c1 the results were MLLE-PAM2 inh inactive, GRK2 aptamer HTS 97, GRK2 inh confirm inactive and Aptamer quench SP inactive.
For CC(C)(C)OC(=O)[C@H](Cc1ccccc1)NC(=O)c1[nH]cnc1C(=O)Nc1cccc(Cl)c1 the results were MLLE-PAM2 inh inactive, PABP FP inh inactive, GRK2 aptamer HTS inactive, eIF4H inh inactive, GRK2 inh confirm inactive and Aptamer quench SP inactive.
`Cc1ccc(C2=NC(C)(C)N=C2SCC(=O)Nc2ccc(Cl)cc2)cc1` gave MLLE-PAM2 inh inactive, PERK inhibitor inactive, PABP FP inh inactive, GRK2 aptamer HTS inactive and eIF4H inh inactive.
`CN1CCc2c(sc3c2C(=O)NC(c2ccco2)N3)C1` (stereo not drawn) gave MLLE-PAM2 inh inactive, PERK inhibitor inactive, PABP FP inh inactive, GRK2 aptamer HTS inactive and eIF4H inh inactive.
Screening Cc1ccc(NC(=O)CCn2c(=O)[nH]c3ccsc3c2=O)cc1F returned MLLE-PAM2 inh inactive, PABP FP inh inactive, GRK2 aptamer HTS 71, eIF4H inh inactive, GRK2 inh confirm inactive and Aptamer quench SP inactive.
For Cc1cc(C(=O)Nc2ccccc2)c2ccccc2n1 the results were MLLE-PAM2 inh inactive, PABP FP inh inactive, GRK2 aptamer HTS inactive and eIF4H inh inactive.
COc1ccc(/C=C2\SC(=S)N(CCC(=O)Nc3ccccc3C(=O)O)C2=O)cc1 was read as MLLE-PAM2 inh inactive, PABP FP inh inactive, GRK2 aptamer HTS inactive and eIF4H inh inactive.
`C=CCOc1c(CNC2CCCC2)cc(Cl)cc1OC` gave MLLE-PAM2 inh inactive, PERK inhibitor inactive, PABP FP inh inactive, GRK2 aptamer HTS 87, eIF4H inh inactive, GRK2 inh confirm inactive and Aptamer quench SP inactive.
For Cc1ccc(NC(=O)c2cccc(S(=O)(=O)N3CCN(c4ccccc4)CC3)c2)nc1 the results were MLLE-PAM2 inh inactive, GRK2 aptamer HTS 100, GRK2 inh confirm inactive and Aptamer quench SP inactive.
For CC(C)CN(C(=O)C1=NN(c2ccccc2)C(=O)CC1)c1c(N)n(Cc2ccccc2)c(=O)[nH]c1=O the results were MLLE-PAM2 inh inactive and GRK2 aptamer HTS inactive.
`Cc1nc([N+](=O)[O-])cn1CC(=O)Nc1ccc(F)c(Cl)c1` gave MLLE-PAM2 inh inactive, PABP FP inh inactive, GRK2 aptamer HTS 51, eIF4H inh inactive, GRK2 inh confirm inactive and Aptamer quench SP inactive.
Screening CCc1nn2c(N3CCOCC3)cc(C)nc2c1-c1ccccc1 returned MLLE-PAM2 inh inactive, PABP FP inh inactive, GRK2 aptamer HTS inactive, eIF4H inh inactive, GRK2 inh confirm inactive and Aptamer quench SP inactive.
`COc1ccc(-n2nc(C(=O)NCc3cc(OC)ccc3OC)c3c4ccccc4n(C)c3c2=O)cc1` gave MLLE-PAM2 inh inactive, PERK inhibitor inactive, PABP FP inh inactive, GRK2 aptamer HTS 77, eIF4H inh inactive, GRK2 inh confirm inactive and Aptamer quench SP inactive.
Screening O=C(NCc1ccccc1)c1cccc(NC(=O)C2CCCC2)c1 returned MLLE-PAM2 inh inactive, GRK2 inh confirm inactive and Aptamer quench SP inactive.
Screening COc1cccc(/C=N/NC(=O)CC2C(=O)NN=C2C)c1O (stereo not drawn) returned MLLE-PAM2 inh inactive, PERK inhibitor inactive, PABP FP inh inactive, GRK2 aptamer HTS 66, eIF4H inh inactive, GRK2 inh confirm inactive and Aptamer quench SP inactive.
For CCOc1cc(N2CCOCC2)c(OCC)cc1NC(=O)c1ccc(S(=O)(=O)N2CC(C)OC(C)C2)cc1 (stereo not drawn) the results were MLLE-PAM2 inh inactive.
`O=C1CCc2cc(S(=O)(=O)NC(Cc3ccccc3)C(=O)N3CCN(c4ccccn4)CC3)ccc2N1` (stereo not drawn) gave MLLE-PAM2 inh inactive, PERK inhibitor inactive, PABP FP inh inactive, GRK2 aptamer HTS inactive and eIF4H inh inactive.
`Cc1ccc(C(=O)Nc2cccc(C(=O)NCc3ccccc3)c2)cc1` gave MLLE-PAM2 inh inactive, PERK inhibitor inactive, PABP FP inh inactive, GRK2 aptamer HTS inactive, eIF4H inh inactive, GRK2 inh confirm inactive and Aptamer quench SP inactive.
Screening CC1=C(C(=O)OCc2ccccc2)C(c2cccc(F)c2)NC(=O)N1 (stereo not drawn) returned MLLE-PAM2 inh inactive, PABP FP inh inactive, GRK2 aptamer HTS 51, eIF4H inh inactive, GRK2 inh confirm inactive and Aptamer quench SP inactive.
COc1ccc(NC(=O)C2=CC(c3ccc(C)cc3)=NS(=O)(=O)N2C)cc1 was read as MLLE-PAM2 inh inactive, PABP FP inh inactive, GRK2 aptamer HTS 54, eIF4H inh inactive, GRK2 inh confirm inactive and Aptamer quench SP inactive.
Cc1cc(=O)oc2cc(OCC(=O)Nc3nccs3)ccc12 was read as MLLE-PAM2 inh inactive, PABP FP inh inactive, GRK2 aptamer HTS 57, eIF4H inh inactive, GRK2 inh confirm inactive and Aptamer quench SP inactive.
`c1ccc(C[C@H]2CN=C(Nc3ccccc3)N2CCC2CCCC2)cc1` gave MLLE-PAM2 inh inactive, GRK2 aptamer HTS 68, GRK2 inh confirm inactive and Aptamer quench SP inactive.
